Shown are actives, neighbours in structure and some others; about 2.8% of the full set was active somewhere.
HEK293 viab = reduces viability of HEK-293 SNCA reporter cells. hit rate 0.12% among 150,000. Potency, µM (highest dose often 57.1 µM), for the others: at the top dose activity change, negative = cytotoxicity, hits mostly cytotoxic. HEK-293-SNCA-luc viability, GF-AFC fluorescence, 24 h;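 note: potency is the fitted concentration of half-maximal effect; 0% = DMSO-treated cells and -100% = medium-only wells without cells; nearly all actives have a fitted effect of over 30% in size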
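HEK-293-SNCA-luc cells (1500/well) plated 24 h, then exposed 24 h to a dilution series; GF-AFC added 30 min at 37C, fluorescence 405/540 nm; normalised to medium-only and DMSO wells, Hill fit.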
KDM5B inhibitor = inhibitors of human KDM5B histone demethylase; Potency, µM (highest dose often 57.7 µM), usual class: inhibitors; AID 1347165; KDM5B demethylase, FDH-coupled NADH fluorescence (FDH is formaldehyde dehydrogenase); Q9UGL1; hit rate 2.6% among 220,000; note: potency is the fitted concentration of half-maximal effect; 0% is about no effect; nearly all actives have a fitted effect of over 70% in size
Target sequence (Q9UGL1 whole entry, looked up): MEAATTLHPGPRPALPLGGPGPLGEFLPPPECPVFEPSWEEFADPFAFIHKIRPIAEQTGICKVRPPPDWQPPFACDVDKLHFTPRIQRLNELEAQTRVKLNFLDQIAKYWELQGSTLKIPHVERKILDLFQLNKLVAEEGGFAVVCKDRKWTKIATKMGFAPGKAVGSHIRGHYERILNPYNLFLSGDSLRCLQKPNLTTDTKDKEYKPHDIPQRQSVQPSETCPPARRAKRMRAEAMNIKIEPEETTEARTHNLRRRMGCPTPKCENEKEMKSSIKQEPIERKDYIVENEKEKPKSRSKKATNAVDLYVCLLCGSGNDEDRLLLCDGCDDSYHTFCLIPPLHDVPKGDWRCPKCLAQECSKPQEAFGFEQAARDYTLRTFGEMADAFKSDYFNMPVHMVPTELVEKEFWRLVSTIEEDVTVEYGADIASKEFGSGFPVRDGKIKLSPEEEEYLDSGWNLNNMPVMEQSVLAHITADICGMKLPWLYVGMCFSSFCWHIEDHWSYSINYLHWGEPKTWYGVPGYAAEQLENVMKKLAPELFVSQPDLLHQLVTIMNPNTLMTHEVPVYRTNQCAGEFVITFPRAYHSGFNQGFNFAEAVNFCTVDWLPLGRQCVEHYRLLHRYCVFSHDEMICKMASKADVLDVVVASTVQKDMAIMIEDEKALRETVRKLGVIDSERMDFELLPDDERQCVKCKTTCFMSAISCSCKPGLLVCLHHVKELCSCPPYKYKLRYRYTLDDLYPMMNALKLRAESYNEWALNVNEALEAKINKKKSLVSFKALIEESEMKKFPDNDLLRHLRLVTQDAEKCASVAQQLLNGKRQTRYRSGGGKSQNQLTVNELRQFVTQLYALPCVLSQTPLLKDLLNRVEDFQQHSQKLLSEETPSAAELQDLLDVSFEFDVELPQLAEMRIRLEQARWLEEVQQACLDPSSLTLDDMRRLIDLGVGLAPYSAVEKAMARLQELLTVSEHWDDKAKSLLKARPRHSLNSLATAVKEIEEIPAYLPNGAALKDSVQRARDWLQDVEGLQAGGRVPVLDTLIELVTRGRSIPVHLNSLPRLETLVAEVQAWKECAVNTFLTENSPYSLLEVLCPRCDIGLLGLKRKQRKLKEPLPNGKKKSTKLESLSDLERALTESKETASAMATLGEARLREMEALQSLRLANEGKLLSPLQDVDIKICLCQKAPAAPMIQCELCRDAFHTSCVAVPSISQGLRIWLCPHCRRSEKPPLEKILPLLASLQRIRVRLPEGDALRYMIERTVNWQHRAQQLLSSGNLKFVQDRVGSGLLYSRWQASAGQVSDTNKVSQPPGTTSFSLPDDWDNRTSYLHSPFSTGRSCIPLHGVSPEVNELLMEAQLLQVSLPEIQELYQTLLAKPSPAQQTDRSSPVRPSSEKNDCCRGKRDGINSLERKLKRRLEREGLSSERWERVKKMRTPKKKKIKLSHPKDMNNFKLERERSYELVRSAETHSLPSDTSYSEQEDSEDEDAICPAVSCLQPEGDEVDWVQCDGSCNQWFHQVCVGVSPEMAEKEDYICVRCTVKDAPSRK
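Compound dilutions met 200 nM (final) KDM5BΔAP for 10 min at room temperature before substrate addition. The substrate mix held 12.5 µM H3K4me3 with cofactors 25 µM α-ketoglutarate and 50 µM Fe²⁺. NADH signal gain over 30 min defined activity.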
SNCA expr inhib = reduces expression of the alpha-synuclein gene | HEK-293 SNCA-luciferase knock-in, luminescence, 24 h | Potency, µM (series often up to 57.2 µM), without a hit: top-dose activity change, negative = inhibition, hits mostly inhibitors | hit rate 0.17% among 140,000 | AID 1671194;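 note: potency is the fitted concentration of half-maximal effect; plate controls were DMSO cells for no effect and cell-free wells for full effect; nearly all actives have a fitted effect of over 45% in size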
IP6K1 inh = IP6K1 kinase inhibition; IP6K1 kinase, ADP-Glo luminescence, 2 h; stronger effect = lower value; hit rate 0.81% among 140,000; activity change, % (series mostly up to about 58 µM); Q92551; in the data active = activity change below about -25%; note: % is set by controls: 0 for no effect and ±100 for the full control effect
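ADP-Glo luminescence measures ADP made by human IP6K1 during a 2 h RT reaction with ATP/IP6 (mix at 1.3 mM/130 uM); top library doses 57.5 and 19.1 uM final.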
* marks the source's active call; other numbers are inactive results; [ ] = dose if it differs, or a comment. Unless noted, calls come from the whole dose curve; as a rule, active = well fitted curve in the direction sought with a large enough effect; inconclusive = small, poorly fitted or top-dose-only effect, or another doubt; inactive = no such curve, though single readings can be large; an effect the other way counts as inactive or inconclusive.

O=C(NCc1nnc2ccc(-c3ccc(Cl)cc3)nn12)c1cccc(Cl)c1 was read as HEK293 viab -8.1%, KDM5B inhibitor 22.4µM*, SNCA expr inhib 0.0% and IP6K1 inh 4.5.
Screening Cc1nn(CC(=O)N2CCCCC2)c(=O)c2cc3occc3n12 returned HEK293 viab inconclusive, KDM5B inhibitor inactive, SNCA expr inhib 63.6% and IP6K1 inh 14.1.
`O=C1CCCc2occ(C(=O)N3CCCC4(CCNC4)C3)c21` (configuration not stated) gave HEK293 viab -1.2%, KDM5B inhibitor inactive, SNCA expr inhib 26.0% and IP6K1 inh 19.0.
`COc1ccc(C(=O)NCc2nnc3ccc(-c4ccc(C)c(C)c4)nn23)c(OC)c1` gave HEK293 viab -24.3%, KDM5B inhibitor inconclusive, SNCA expr inhib -16.7% and IP6K1 inh -13.1.
For c1coc(-c2ccnc3nc(C4CCC4)nn23)c1 the results were HEK293 viab 9.3%, KDM5B inhibitor 28.2µM*, SNCA expr inhib 28.6% and IP6K1 inh 10.5.
CCOc1ccc(CCNC(=O)c2cc3c(-c4ccccc4F)nn(C)c3s2)cc1OCC was read as HEK293 viab -6.6%, KDM5B inhibitor inconclusive, SNCA expr inhib -17.9% and IP6K1 inh -1.4.
Cc1ccc(C#N)c(N2CCC3(CC2)CC(c2ccccc2)C(=O)N3C)n1 (configuration not stated) was read as HEK293 viab -16.3%, KDM5B inhibitor 28.2µM*, SNCA expr inhib 0.2% and IP6K1 inh 2.3.
Screening CCCOCCNC(=O)c1c(C)noc1-c1cccs1 returned HEK293 viab 5.5%, KDM5B inhibitor 25.1µM*, SNCA expr inhib 11.1% and IP6K1 inh -9.0.
For COc1ncccc1-c1cnc2[nH]cc(CC(=O)Nc3cccc(Cl)c3)c2c1 the results were HEK293 viab inconclusive, KDM5B inhibitor 31.6µM*, SNCA expr inhib 13.1%[87.6 µM] and IP6K1 inh 27.5.
Screening Cc1cccc2c(C(=O)N3CCN(Cc4ccccc4)CC3)cc(-c3cccnc3)nc12 returned KDM5B inhibitor inactive.
For CN(C)c1cccc(C(=O)N2CCC3(CC2)N=C(c2cccc(Br)c2)NO3)c1 the results were HEK293 viab 2.2%, KDM5B inhibitor 31.6µM*, SNCA expr inhib 2.5% and IP6K1 inh -9.9.
`COCCCNC(=O)c1ccc2c(c1)n(Cc1cccc(F)c1)c(=O)c1ccnn12` gave HEK293 viab -2.9%, KDM5B inhibitor 28.2µM*, SNCA expr inhib 10.3% and IP6K1 inh 14.7.
Screening COc1cccc(NC(=O)C(C)OC(=O)c2ccc3ccccc3n2)c1 (configuration not stated) returned KDM5B inhibitor inactive.
Screening N#Cc1ccc(CN2CCCC3(C2)NC(=O)c2ccccc2O3)cc1 (configuration not stated) returned HEK293 viab -7.2%[87.6 µM], KDM5B inhibitor inactive, SNCA expr inhib 1.4%[87.6 µM] and IP6K1 inh 26.2.
CCCCNC(=O)c1ccc2c(c1)n(Cc1cccc(OC)c1)c(=O)c1ccnn12 was read as HEK293 viab -9.4%, KDM5B inhibitor 35.5µM*, SNCA expr inhib 11.0% and IP6K1 inh -3.9.
CCc1ccccc1NC(=O)Cn1c(N2CCCCC2)nc(C)c(C)c1=O was read as HEK293 viab -9.3%, KDM5B inhibitor inactive, SNCA expr inhib -15.1% and IP6K1 inh 8.5.
COc1ccc(C(=O)N[C@@H]2CCC[C@@H]2C(=O)NCc2ccc(C)c(C)c2)cc1 was read as HEK293 viab -25.0%, KDM5B inhibitor inactive, SNCA expr inhib -18.6% and IP6K1 inh 15.8.
Screening CCOc1ccc(NC(=O)Cn2cc(C(=O)c3ccccc3)c(=O)c3cc4c(cc32)OCCO4)cc1 returned HEK293 viab 1.1%, KDM5B inhibitor inactive, SNCA expr inhib -10.4% and IP6K1 inh -9.2.
Screening Cc1cc(NC(=O)c2cc(-c3ccc[nH]3)n[nH]2)ccc1F returned HEK293 viab -0.9%, KDM5B inhibitor inactive, SNCA expr inhib 69.4% and IP6K1 inh 21.8.
For O=C(Nc1cccc(F)c1)N1Cc2[nH]cnc2C[C@H]1c1nc(-c2ccc3c(c2)OCO3)no1 the results were HEK293 viab -26.5%, KDM5B inhibitor inconclusive, SNCA expr inhib inconclusive and IP6K1 inh 11.7.
`COCCCNC(=O)c1cc(C2CC2)nc2onc(C3CCNC3)c12` (configuration not stated) gave HEK293 viab 1.0%, KDM5B inhibitor inconclusive, SNCA expr inhib 47.3% and IP6K1 inh 1.6.
Screening COc1ccc(C(CC(=O)N(C)Cc2cnc3ccccn23)c2ccccc2)cc1 (configuration not stated) returned HEK293 viab -8.9%, KDM5B inhibitor 31.6µM*, SNCA expr inhib -10.1% and IP6K1 inh -2.8.
For COc1cccc(NC(=O)c2cnc3c(c2)N(C(=O)Cc2ccc(C(C)C)cc2)CCC3)c1 the results were HEK293 viab inconclusive, KDM5B inhibitor inconclusive, SNCA expr inhib inconclusive and IP6K1 inh 10.2.
`CC(C)C(=O)N1CCCCCCNC(=O)[C@@H]2C[C@@H](C(=O)N3CCN(c4ccccn4)CC3)C[C@@H]21` gave HEK293 viab -2.2%, KDM5B inhibitor 25.1µM*, SNCA expr inhib -12.7% and IP6K1 inh 1.7.
Screening Cc1noc(C)c1-c1cc2cc(CN(C)C)oc2c(Nc2ccn(C)n2)n1 returned HEK293 viab 3.7%[87.6 µM], KDM5B inhibitor inactive, SNCA expr inhib 38.8%[87.6 µM] and IP6K1 inh -3.0.
`Cc1ccc(C)c(C(O)Cn2ccn3nc(-c4cccc(Br)c4)cc3c2=O)c1` (configuration not stated) gave HEK293 viab -19.8%, KDM5B inhibitor 31.6µM*, SNCA expr inhib -5.4% and IP6K1 inh -3.6.
Screening COc1ccc(-c2ccnc3nc(C4CCCO4)nn23)c(F)c1 (configuration not stated) returned HEK293 viab -8.3%, KDM5B inhibitor 25.1µM*, SNCA expr inhib -4.2% and IP6K1 inh 0.1.
For Cc1cc(-c2nc(C3CCOC3)no2)c2ccccc2n1 (configuration not stated) the results were HEK293 viab 0.0%, KDM5B inhibitor 28.2µM*, SNCA expr inhib 3.6% and IP6K1 inh -4.6.
`O=C(N[C@H]1C[C@H]2C(=O)Nc3ccc(-c4cccs4)cc3C(=O)N2C1)c1ccccc1` gave HEK293 viab -28.4%[87.6 µM], KDM5B inhibitor 31.6µM*, SNCA expr inhib inconclusive and IP6K1 inh -17.2.
Screening Cc1cccc(C)c1NC1=NS(=O)(=O)c2ccccc21 returned KDM5B inhibitor inactive.
FC(F)(F)c1ccnc(N2CC[C@H](c3nnc(-c4ccncc4)o3)C2)n1 was read as HEK293 viab -1.4%[87.6 µM], KDM5B inhibitor inconclusive, SNCA expr inhib -18.0%[87.6 µM] and IP6K1 inh -5.2.
Screening O=C(NC1CCN(c2cc(-c3cccs3)[nH]n2)C1)c1ccccc1Br (configuration not stated) returned HEK293 viab -10.0%, KDM5B inhibitor 25.1µM*, SNCA expr inhib 10.0% and IP6K1 inh -3.3.
COCCn1c2c([n+](Cc3cnccn3)c1C)C(=O)c1ccccc1C2=O was read as HEK293 viab 0.0764µM* and SNCA expr inhib 0.0961µM*.
CNc1nc(N2C[C@H]3CN(CCO)C[C@@]3(C(=O)O)C2)nc2c1CCC2 was read as HEK293 viab 2.8%, KDM5B inhibitor inconclusive, SNCA expr inhib -9.7% and IP6K1 inh 1.8.
